The source made the active and inactive calls. Unless noted, the rule behind the calls is not given here.

Consider 17 molecules from PubChem BioAssay.

The test system of test [1] is XIP peptide (Xip251-270) binding. The test is described as follows: XIP fragment 251-270 binding compounds – biochemical, small-molecule microarray, fluorescence 635/667 nm, 0.1 µg/mL protein, primary screen (AID 1182). The conditions noted are these: fluorescent protein binding, 635 nm, higher = more signal, called active from +8 up or from −8 down.
The subject of test [2] is XIP peptide (Xip251-270). The test can be described thus: compounds binding XIP fragment 251-270 – biochemical, small-molecule microarray, fluorescence 635/667 nm, 0.5 µg/mL protein, primary screen (AID 1183). As to conditions: fluorescence 635 nm, higher = more signal.
Test [3] in a line: blood-stage malaria parasite viability loss – strain 3D7, DAPI fluorescence, 100 nL, primary screen (AID 1184).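 Note: parasites grown inside human red blood cells in medium with human serum.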 As to conditions: P. falciparum 3D7 growth, 3 d, higher = more signal.
Test [4] concerns the target Homeobox protein Hox-A13 (Mus musculus) (UniProt Q62424). The test can be described thus: disruptors of Hoxa13 oligonucleotide interaction – biochemical, fluorescence polarization, labeled oligonucleotide, primary screen (AID 1185). The conditions noted are these: Hoxa13:DNA binding, 15 min, higher = more signal, called active from +8 up or from −8 down. (Fluorescence polarisation rises when a labelled molecule tumbles more slowly, as on binding a larger partner.)

A short description of test [5]: blockers of DNA damage checkpoint Chk1 activation – imaging, HeLa, hydroxyurea, phospho-Chk1 antibody, percent positive cells, primary screen (AID 1186). The conditions noted are these: hydroxyurea-induced phospho-Chk1 immunofluorescence imaging, higher = more signal.
Test [6] in a line: blockers of DNA damage checkpoint Chk1 activation – imaging, HeLa, hydroxyurea, phospho-Chk1 nuclear intensity, primary screen (AID 1187). As to conditions: hydroxyurea-induced phospho-Chk1 immunofluorescence imaging, higher = more signal.

Sequence of Homeobox protein Hox-A13 (Mus musculus) (Q62424 whole entry, looked up): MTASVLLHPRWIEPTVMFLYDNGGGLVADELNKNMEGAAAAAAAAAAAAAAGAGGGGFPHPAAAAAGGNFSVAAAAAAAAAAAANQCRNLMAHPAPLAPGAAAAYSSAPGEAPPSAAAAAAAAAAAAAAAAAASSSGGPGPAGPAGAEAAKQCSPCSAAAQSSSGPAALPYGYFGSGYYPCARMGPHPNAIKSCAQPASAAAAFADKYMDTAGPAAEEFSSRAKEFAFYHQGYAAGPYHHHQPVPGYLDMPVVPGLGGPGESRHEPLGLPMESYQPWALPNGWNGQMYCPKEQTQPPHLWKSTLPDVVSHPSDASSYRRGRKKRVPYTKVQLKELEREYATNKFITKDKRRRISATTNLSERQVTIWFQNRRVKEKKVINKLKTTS

For the molecule `CCC(CC)C(O)C1C=CC2C(=O)N(c3ccccc3)C(=O)C2N1Nc1ccc(C#N)cc1` (configuration not stated), the composite z-score is 0.132 (inactive) in test [1] and 0.799 in test [2]. The z-score is 0.324 in test [3], -1.39 (inactive) in test [4], 0.288 (inactive) in test [5] and 0.192 (inactive) in test [6].
`COC(=O)[C@]1(Cc2ccccc2N=[N+]=[N-])N=C(c2ccc(OCCCO)cc2)O[C@@H]1c1ccccc1N=[N+]=[N-]`: the composite z-score in test [1] was 0.404 (inactive); in test [2] it was 0.614. Also, the z-score in test [3] is -2.09; in test [4], -2.31 (inactive); in test [5], -0.53 (inactive); in test [6], -0.923 (inactive).
Regarding `COC(=O)c1ccc(C23CC2(C(NP(=O)(c2ccccc2)c2ccccc2)c2ccccc2)C3)cc1` (configuration not stated), the values for the composite z-score in test [1] and in test [2] were 0.946 (inactive) and 0.474, respectively. Moreover, the z-score is -1.35 in test [3], -3.76 (inactive) in test [4], -1.54 (inactive) in test [5] and -1.34 (inactive) in test [6].
`CCOC(=O)C[C@H]1[C@H](OC(=O)Cc2ccc3c(c2)OCO3)[C@@H](NC(=O)c2ccc(-c3ccccc3)cc2)c2cc(OCCCO)ccc2N1C(=O)c1ccccc1`: the figures for the composite z-score in test [1] and in test [2] were -0.238 (inactive) and 0.729, respectively. Moreover, the z-score in test [3] was -1.77; in test [4] it was -1.88 (inactive); in test [5], -0.467 (inactive); in test [6], -0.214 (inactive).
With `CN1CCC(CCCO)=CC1c1ccc(CN2CCCC2)cc1` (configuration not stated), the composite z-score in test [1] was 0.426 (inactive); in test [2] it was 0.506. Besides, the z-score was -1.18 in test [3], -2.07 (inactive) in test [4], 0.56 (inactive) in test [5] and 0.903 (inactive) in test [6].
Turning to `CCOc1cc(C(O)C2C=CC3C(=O)N(c4ccccc4)C(=O)C3N2Nc2ccc([N+](=O)[O-])cc2)ccc1O` (configuration not stated), the figures for the composite z-score in test [1] and in test [2] were -0.394 (inactive) and 0.546, respectively. The z-score in test [3] is -1.76; in test [4] it was -5.51 (inactive); in test [5], 0.555 (inactive); in test [6], -0.452 (inactive).
Take `COC(=O)c1ccc(OC)c(/C=C\CC(OC(C)=O)c2ccccc2)c1` (configuration not stated): the composite z-score is 0.322 (inactive) in test [1] and 0.501 in test [2]. Moreover, the z-score in test [3] is 0.0859; in test [4] it was -2.35 (inactive); in test [5] it was 0.237 (inactive); in test [6], 0.328 (inactive).
Regarding `COCCCNC(=O)[C@@]1(CCC(=O)OC(C)(C)C)N=C(c2ccc(OCCCO)cc2)O[C@H]1c1ccccc1CN=[N+]=[N-]`, the composite z-score was 0.748 (inactive) in test [1] and 0.761 in test [2]. Besides, the z-score is -1.99 in test [3], -5.33 (inactive) in test [4], -0.376 (inactive) in test [5] and -0.101 (inactive) in test [6].
`[N-]=[N+]=NCc1ccccc1C[C@]1(C(=O)NCC(O)CO)N=C(c2ccc(OCCCO)cc2)O[C@H]1c1ccccc1N=[N+]=[N-]` (some centres not stated): the composite z-score in test [1] is -0.188 (inactive); in test [2], 0.0926. Besides, the z-score is -2.25 in test [3], -3.25 (inactive) in test [4], -0.985 (inactive) in test [5] and -1.52 (inactive) in test [6].
Consider `Cc1ccc([C@H]2[C@H](C(=O)O)[C@H](Sc3ccccc3)[C@@H](C(C)C)N2S(=O)(=O)c2ccc(C)cc2)cc1`, for which the results for the composite z-score in test [1] and in test [2] were 2.49 (inactive) and 0.787, respectively. The z-score in test [3] was -0.619; in test [4], -6 (inactive); in test [5] it was 0.237 (inactive); in test [6], -0.0069 (inactive).
`CN(C)C(=O)[C@]1(CCC(=O)OC(C)(C)C)N=C(c2ccc(OCCCO)cc2)O[C@@H]1c1ccccc1N=[N+]=[N-]`: the composite z-score was 0.639 (inactive) in test [1] and 0.803 in test [2]. For the same molecule, the z-score was -1.84 in test [3], -6.23 (inactive) in test [4], 0.201 (inactive) in test [5] and 0.588 (inactive) in test [6].
`COc1ccc(CCN2C(=O)[C@@]3(Cc4ccccc42)c2ccccc2C(=O)N(Cc2ccccc2Cl)[C@H]3c2ccc(CO)cc2)cc1`: the composite z-score in test [1] was -0.227 (inactive); in test [2], 0.285. Also, the z-score in test [3] is -1.37; in test [4] it was -0.482 (inactive); in test [5], -0.214 (inactive); in test [6] it was -0.322 (inactive).
As to `C=CCOC(=O)[C@H]1[C@@H]2C(=O)O[C@@H](c3ccccc3)[C@@H](c3ccccc3)N2[C@@H](c2ccc(OCCOC(=O)[C@@H]3C[C@@H]4C(=O)NCC(=O)N4[C@@H]3c3ccc(O)cc3)cc2)[C@]12C(=O)Nc1ccccc12`, the composite z-score in test [1] is 0.941 (inactive); in test [2] it was 0.854. In addition, the z-score is -1.86 in test [3], 0.503 (inactive) in test [4], -0.341 (inactive) in test [5] and 0.559 (inactive) in test [6].
As for `COCCOC(=O)N1C(=O)[C@@]2(c3cc(C#CC4(O)CCCCCC4)ccc31)[C@H](C(=O)N1CCCCCCC1)[C@H]1C(=O)O[C@H](c3ccccc3)[C@H](c3ccccc3)N1[C@@H]2c1ccccc1OCCO`, the composite z-score in test [1] was -0.0713 (inactive); in test [2], 0.762. Besides, the z-score is -2.39 in test [3], 3.19 (inactive) in test [4], -0.0968 (inactive) in test [5] and 0.298 (inactive) in test [6].
With `O=C1C[C@]2(c3ccc([N+](=O)[O-])cc3)C(=O)N(CC(F)(F)F)c3cc(CO)ccc3[C@H]2N1CC12CC3CC(CC(C3)C1)C2`, the results for the composite z-score in test [1] and in test [2] were 0.2 (inactive) and 0.822, respectively. Moreover, the z-score in test [3] was 0.0278; in test [4], 0.2 (inactive); in test [5], -0.151 (inactive); in test [6] it was -0.382 (inactive).
For `CC(C)C(=C=CC[C@H](O)c1ccccc1OCCO)C[C@H](O)c1ccccn1`, the composite z-score in test [1] is 0.241 (inactive); in test [2], 0.0067. For the same molecule, the z-score in test [3] was -1.41; in test [4] it was -4.79 (inactive); in test [5], 0.293 (inactive); in test [6] it was 0.546 (inactive).
Turning to `COc1ccc(C(O)C2C=CC3C(=O)N(c4ccccc4)C(=O)C3N2Nc2ccc([N+](=O)[O-])cc2)cc1OCc1ccccc1` (configuration not stated), the results for the composite z-score in test [1] and in test [2] were 0.522 (inactive) and 0.891, respectively. The z-score in test [3] was -0.303; in test [4], -1.46 (inactive); in test [5] it was -0.105 (inactive); in test [6], -1.67 (inactive).
